PG9 binder – binders of HIV-1 gp120 antibody PG9, primary screen, biochemical, TR-FRET; TR-FRET gp120-PG9 antibody binding; AID 624416, 2012; inhibition, % at 6.7 µM; 360,000 compounds, 0.43% hits; in the data active = inhibition above about 8.5%
LEDGF integ inh – blockers of LEDGF/p75-dependent integrase strand transfer – biochemical, TR-FRET, high throughput, primary screen; HIV-1 integrase (with human LEDGF/p75); TR-FRET IN-LEDGF/p75 DNA integration, Eu/Cy5; inhibition, % at 3.7 µM; 370,000 compounds, 0.64% hits; AID 743269, 2014;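 active = inhibition above the screen-wide mean plus 3 SD, cut at about 13% in these data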;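 note: signal is the Cy5 over europium emission ratio at 671 and 618 nm; 0% = plate median of compound wells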
MBD2 inh – inhibitors of MBD2 binding to methylated DNA, primary screen, biochemical, TR-FRET, DNA-binding domain, human | inhibition, % at 4.4 µM | MBD2 binding to methylated oligonucleotide | Methyl-CpG-binding domain protein 2 (Homo sapiens), Q9UBB5 | AID 686964, 2013 | 370,000 compounds, 0.31% hits; in the data active = inhibition above about 13%
UHRF1 MBD2 ctr – UHRF1 methylated DNA binding inhibitors, primary screen, counter-screen for MBD2 inhibitor project, biochemical, TR-FRET, human UHRF1, single concentration; UHRF1 binding to methylated oligo; E3 ubiquitin-protein ligase UHRF1 (Homo sapiens), Q96T88; inhibition, % at 4.4 µM; 370,000 compounds, 0.75% hits; in the data active = inhibition above about 21%;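 note: UHRF1 SRA domain binding a hemimethylated CpG hairpin DNA probe; 0% = median of test compound wells and 100% = reference inhibitor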
Target sequence (Q96T88 whole entry, looked up, the tested form may be a part): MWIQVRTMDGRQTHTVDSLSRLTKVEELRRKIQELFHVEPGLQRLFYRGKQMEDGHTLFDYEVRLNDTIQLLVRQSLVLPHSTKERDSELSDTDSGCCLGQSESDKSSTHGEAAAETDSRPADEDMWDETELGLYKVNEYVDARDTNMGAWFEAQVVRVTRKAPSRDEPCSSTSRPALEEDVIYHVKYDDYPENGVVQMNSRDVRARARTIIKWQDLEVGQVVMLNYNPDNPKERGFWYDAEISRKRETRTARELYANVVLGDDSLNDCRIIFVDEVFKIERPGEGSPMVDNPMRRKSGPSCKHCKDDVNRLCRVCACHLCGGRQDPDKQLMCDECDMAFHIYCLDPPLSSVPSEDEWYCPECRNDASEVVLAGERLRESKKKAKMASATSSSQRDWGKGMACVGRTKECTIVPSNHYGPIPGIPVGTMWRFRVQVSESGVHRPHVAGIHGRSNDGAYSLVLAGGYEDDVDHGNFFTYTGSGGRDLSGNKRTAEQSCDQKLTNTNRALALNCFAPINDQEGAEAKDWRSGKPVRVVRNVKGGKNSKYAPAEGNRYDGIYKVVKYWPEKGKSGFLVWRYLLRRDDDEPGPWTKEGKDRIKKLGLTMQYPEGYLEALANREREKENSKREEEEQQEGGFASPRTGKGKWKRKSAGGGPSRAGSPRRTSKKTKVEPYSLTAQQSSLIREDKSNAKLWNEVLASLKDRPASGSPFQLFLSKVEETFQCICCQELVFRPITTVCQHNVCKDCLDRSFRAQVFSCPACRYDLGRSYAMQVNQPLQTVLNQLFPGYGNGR
rCAG binder – binders of r(CAG) RNA repeats, primary screen, biochemical, fluorescence. r(CAG) RNA repeat, TO-PRO-1 dye displacement fluorescence. inhibition, % at 3 µM. 370,000 compounds, 1.3% hits. AID 651821, 2012;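 active = inhibition above the plate cutoff, the mean of all test compounds on that plate plus 3 SD, cut at about 35% in these data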;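 note: 0% = DMSO alone and 100% = 100 µM mitoxantrone as full dye displacement; higher means more dye released from RNA so lower well fluorescence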
DNMT1 block – human DNMT1 methyltransferase inhibitors, primary screen, biochemical, molecular beacon, fluorescence, HinP1I cleavage, uHTS. AID 588458, 2011. inhibition (reported as % activation of signal), % at 10 µM. 360,000 compounds, 0.83% hits. DNA (cytosine-5)-methyltransferase 1 (Homo sapiens), P26358; in the data active = inhibition above about 50%
Active calls of the source: *; x = no result shown. Compounds with a hit are over-represented: about 3.5% of the library has one in this group of screens.

SMILES	PG9 binder	LEDGF integ inh	MBD2 inh	UHRF1 MBD2 ctr	rCAG binder	DNMT1 block
COc1ccccc1NC(=O)CSc1nc(N)c(C#N)cc1C#N	-1	1	-1	0	4	-2
CCOC(=O)CC[C@H]1CC[C@]2(CCCN(C(=O)c3cccnc3)C2)O1	x	1	0	-1	-1	x
Cc1cc(NC(=O)CN(C)C)c([N+](=O)[O-])cc1C	1	-4	1	42*	-3	1
O=C(CO)N/N=C/c1ccccc1F	-2	-1	1	-1	36*	6
NC(=O)COC(=O)CC1CC2CCC1C2 (stereo not given)	-3	12	2	21*	-2	1
CCCSc1nc2cc(C)c(C)cc2n1CC(C)O (stereo not given)	-1	1	6	22*	-5	7
CCc1nnc(NC(=O)CSc2nc(C)cs2)s1	-1	-7	5	4	0	5
O=C(COc1ccc2c3c(c(=O)oc2c1)CCCC3)NC(Cc1ccc(Cl)cc1)C(=O)O (stereo not given)	0	-1	4	-1	38*	-6
CCOC(=O)C1=C(C)NC(=O)NC1c1c(C)nn(-c2ccccc2)c1Cl (stereo not given)	1	1	10	13	1	7
CN(CCNC(=O)CCCOc1cc(=O)n(C)c2ccccc12)Cc1ccccc1	-3	1	6	21*	-10	1
COC(=O)[C@H](CC(C)C)N1Cc2nnn(Cc3ccccc3)c2-c2ccccc2S1(=O)=O	x	4	4	-2	-3	x
O=C(Nc1ccc2nc3n(c(=O)c2c1)CCCCC3)c1c(F)ccc([N+](=O)[O-])c1F	0	17*	3	-2	8	29
O=c1[nH]c2cc3c(cc2cc1CN(Cc1ccccc1)Cc1nnnn1Cc1ccco1)OCCO3	-1	16*	-1	1	11	4
COC(=O)c1ccc2nc(-c3ccc(Cl)cc3)c(Cc3ccsc3)n2c1	-2	-4	9	21*	14	x
CCn1c2ccccc2c2cc(NC(=O)N3CCCCC3)ccc21	-1	-2	-2	-4	6	4
CC1CCCC(NC(=O)COC(=O)c2ccc(S(=O)(=O)N3CCOCC3)cc2)C1C (stereo not given)	-2	-2	12	21*	-6	2
Clc1cc(Cl)cc(CNC2CCC23CCCCC3)c1 (stereo not given)	x	-1	-4	0	x	x
CN1CCC(CO)(Cc2ccccc2)CC1	0	1	1	22*	0	1
COc1ccc(-c2nnc(SCC(=O)N(C)C3CCS(=O)(=O)C3)n2N)cc1OC (stereo not given)	1	-2	6	42*	0	-4
O=C(Nc1ccc(OC(=O)c2cccs2)cc1)c1ccco1	0	1	10	24*	3	-5
CC(C)(C)OC(=O)C[C@@H]1C/C=C\C[C@@H](CC(=O)NCCO)C(=O)NCCOC1=O	-1	18*	-1	2	-4	3
Cc1ccc(S(=O)(=O)N2CCOCC2)c2nsnc12	0	-1	0	1	-2	-1
CCCOc1c(OC)cccc1C1CC(=O)Nc2cc(OC)c(OC)c(OC)c21 (stereo not given)	-1	0	0	-1	-9	0
O=C(NC(=S)N1CCOCC1)c1cn(-c2ccccc2)nc1-c1ccc(F)cc1	0	4	-5	-3	4	-4
O=C(c1ccccc1)N1CCC(=O)N1c1ccccc1	-1	-2	1	37*	0	5
SMILES	PG9 binder	LEDGF integ inh	MBD2 inh	UHRF1 MBD2 ctr	rCAG binder	DNMT1 block
CCOc1cc(/C=C2\SC(=N)N(c3nonc3N)C2=O)ccc1OCCN1CCOCC1	-5	5	-3	0	40*	0
Cc1nc([N+](=O)[O-])cn1CC(=O)c1ccc(Br)cc1	0	-2	2	-2	-1	41
Cc1cc(Cl)ccc1NC(=O)CCC(=O)N/N=C/c1cc([N+](=O)[O-])ccc1O	-3	-1	-4	1	3	-2
Cc1c(CC(=O)O)c(=O)oc2cc(OCc3ccc(F)cc3F)ccc12	2	7	0	-2	14	-1
COc1ccc(-c2nnn(CC(=O)N(CCCO)C(C(=O)NC3CCCC3)c3ccncc3)n2)cc1 (stereo not given)	3	-9	-1	28*	-1	0
CC(C)C[C@@H](CNCC(=O)[C@H](Cc1c[nH]c2ccccc12)NC(=O)c1[nH]cnc1C(=O)N[C@@H](C)CN)NC(=O)c1nc[nH]c1C(=O)N[C@@H](Cc1ccccc1)C(=O)O	2	-1	12	21*	9	-18
CC1CC(C)CN(C(=O)COC(=O)c2ccc(S(=O)(=O)N(C)c3ccccc3)cc2)C1 (stereo not given)	-2	7	2	21*	-1	-2
CC(C)c1nnc(NC(=O)CCC2CCCCC2)s1	1	-5	4	0	-1	0
O=C1NN(c2cccc(Br)c2)C(=O)/C1=C/c1ccc(-c2cc([N+](=O)[O-])ccc2O)o1	x	x	x	x	x	53*
NC(=O)N/N=C/c1ccc(-c2ccc(S(=O)(=O)Nc3ncccn3)cc2)o1	-3	1	-7	10	-6	2
COc1ccc(C(=O)NCC(=O)N2CCN(C(=O)c3ccco3)CC2)cc1	-2	-2	4	0	-2	1
Cc1ccc(C)n1-c1sccc1C(=O)O	x	x	x	x	x	107*
Cc1ccc2nc(-c3ccccc3)c(CN3CCN(c4ccccc4F)CC3)n2c1	0	0	-1	23*	0	1
CC(=O)Nc1cc(C(=O)CSc2nnc(C3CC3)n2C2CC2)ccc1O	0	7	2	4	16	25
Cc1ccc(C(CC(=O)O)NC(=O)c2ccc(S(=O)(=O)N3CC(C)OC(C)C3)cc2)cc1 (stereo not given)	-1	0	0	1	7	2
COC(CNC(=O)[C@H](Cc1ccccc1)NCC(=O)NC1CCCCC1)OC	x	-2	6	2	x	x
CCOc1ccc(C(=O)Nc2ccc(S(=O)(=O)N3CCN(C)CC3)cc2)cc1	-2	5	7	5	1	-1

From PubChem
